These results are taken from PubChem BioAssay (NCI).

Some test systems named below: DU-145 prostate; K-562 leukemia; MALME-3M melanoma; MDA-MB-231 breast; RXF 393 renal; SF-268 CNS; SF-295 CNS; SF-539 CNS; UACC-257 melanoma; M14 melanoma; HCT-15 colon; HT29 colon; SNB-75 CNS; SNB-19 CNS; U251 CNS; PC-3 prostate; SK-MEL-5 melanoma; UACC-62 melanoma; LOX IMVI melanoma; SK-MEL-28 melanoma.
What all share (assay): NCI-60 one-dose screen, 48 h (100 = growth as untreated, 0 = no growth, -100 = all killed)
Common to all, as to conditions: 10 µM unless noted

SMILES strings stand for the structures. Compounds without any hit were thinned out: in the full panel of roughly 83,000, 20% have a hit.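 48-hour exposure, single concentration, 96-well plates; percent growth endpoint where 0 means no net growth. Active: below 10.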 Unmarked numbers belong to inactive results. Calls of active or inactive are those of the source.

Take `CC1(C)CC(=O)c2c(nn(-c3ccc(Br)cc3)c2-c2cn(-c3ccccc3)nc2-c2cccnc2)C1`: the growth in the assay on DU-145 prostate was 111%; in the assay with K-562 leukemia, 84.4%; with MALME-3M melanoma it was 101%; with MDA-MB-231 breast it was 89.7%; in the assay with RXF 393 renal it was 96.1%; with SF-268 CNS, 97.8%. Also, the growth was 92.1% in the assay on SF-295 CNS; 105% with SF-539 CNS; 111% in the assay with UACC-257 melanoma; 98.6% in the assay with M14 melanoma; 94.9% with HCT-15 colon; 98.1% with HT29 colon. For the same compound, the growth was 84.3% with SNB-75 CNS; 92.5% in the assay with SNB-19 CNS; 91.7% with U251 CNS; 71.7% in the assay on PC-3 prostate; 97.2% with SK-MEL-5 melanoma; 76.7% in the assay on UACC-62 melanoma. For the same compound, the values for the growth with LOX IMVI melanoma and in the assay with SK-MEL-28 melanoma were 85.5% and 113%, respectively.

On to `COc1ccc(/C(C)=C(/c2ccc(OCCCN(C)C)cc2)c2ccc(OC(=O)c3ccccc3)cc2)cc1`, for which the growth in the assay on DU-145 prostate is 102%; in the assay with K-562 leukemia it was 38.9%; in the assay on MALME-3M melanoma it was 83.6%; with MDA-MB-231 breast, 71.1%; in the assay with RXF 393 renal, 66.7%; in the assay with SF-268 CNS, 77.8%. For the same compound, the growth in the assay on SF-295 CNS is 89.8%; in the assay on SF-539 CNS it was 89.1%; with UACC-257 melanoma, 89.7%; in the assay with M14 melanoma it was 66.4%; with HCT-15 colon, 63%; in the assay with HT29 colon, 9.02% (active). Also, the growth with SNB-75 CNS was 105%; in the assay on SNB-19 CNS it was 94.8%; in the assay on U251 CNS, 68.2%; with PC-3 prostate, 73.4%; with SK-MEL-5 melanoma it was 85.7%; in the assay on UACC-62 melanoma it was 88.7%. Besides, the growth in the assay with LOX IMVI melanoma was -2.62% (active); in the assay on SK-MEL-28 melanoma, 85.2%.

Consider `CCOC(=O)C#Cc1c(C(=O)OCC)nnn1Cc1ccc(C(F)(F)F)cc1`, for which the growth with DU-145 prostate was 60.5%; in the assay with K-562 leukemia it was 3.87% (active); in the assay on MALME-3M melanoma it was 74.4%; in the assay on MDA-MB-231 breast, 88.1%; in the assay on RXF 393 renal, -7.11% (active); with SF-268 CNS, 86.6%. In addition, the growth was 94.8% in the assay with SF-295 CNS; 43.3% with SF-539 CNS; 74.2% in the assay on UACC-257 melanoma; 30.5% in the assay on M14 melanoma; -16.9% (active) with HCT-15 colon; 5.09% (active) in the assay with HT29 colon. The growth in the assay with SNB-75 CNS is 62.3%; with SNB-19 CNS, 85.5%; in the assay on U251 CNS, 93.7%; in the assay on PC-3 prostate, 64.5%; in the assay with SK-MEL-5 melanoma, 95.2%; with UACC-62 melanoma, 80%. Further, the results for the growth in the assay with LOX IMVI melanoma and in the assay with SK-MEL-28 melanoma were -68.3% (active) and 89.7%, respectively.

As to `O=C1Nc2ccccc2/C1=C/c1cccn1C(=O)c1ccc(Cl)s1`, the growth in the assay with DU-145 prostate is 66.8%; with K-562 leukemia, 36.8%; with MALME-3M melanoma, 104%; with MDA-MB-231 breast it was 50.9%; in the assay with RXF 393 renal, 81.1%; in the assay on SF-268 CNS, 39.4%. Moreover, the growth in the assay on SF-295 CNS is 88.8%; in the assay on SF-539 CNS it was 62.4%; with UACC-257 melanoma, 79.5%; with M14 melanoma, 82.2%; in the assay with HCT-15 colon, 17.8%; with HT29 colon it was 80.5%. Further, the growth is 63.6% in the assay on SNB-75 CNS; 28.4% in the assay with SNB-19 CNS; 22.3% in the assay with U251 CNS; 33% in the assay with PC-3 prostate; 69.8% in the assay with SK-MEL-5 melanoma; 94.9% in the assay with UACC-62 melanoma. The results for the growth in the assay on LOX IMVI melanoma and in the assay on SK-MEL-28 melanoma were 79.2% and 113%, respectively.

Consider `CCOC(=O)c1c(C)nc2c(c1N)CC(=O)N2Cc1ccc(OC)cc1`, for which the growth with DU-145 prostate was 47.4%; in the assay with K-562 leukemia it was 99.8%; with MALME-3M melanoma it was 33.6%; in the assay with MDA-MB-231 breast, 19.6%; with RXF 393 renal, 37.7%; with SF-268 CNS it was 4.12% (active). Besides, the growth with SF-295 CNS was 28.5%; in the assay with SF-539 CNS, 26.4%; with UACC-257 melanoma, 49.4%; in the assay with M14 melanoma, 86.8%; in the assay on HCT-15 colon, 55.6%; with HT29 colon, 38.4%. In addition, the growth was -5.39% (active) in the assay on SNB-75 CNS; 4.6% (active) with SNB-19 CNS; 4.05% (active) with U251 CNS; 43% in the assay on PC-3 prostate; 53.7% in the assay with SK-MEL-5 melanoma; 25.7% in the assay with UACC-62 melanoma. Also, the growth with LOX IMVI melanoma is 75.9%; with SK-MEL-28 melanoma it was 55%.

With `CC(=O)c1ccc(Nc2nccc(-c3ccc4ccccc4c3)n2)cc1`, the growth is 105% in the assay on DU-145 prostate; 59.6% in the assay with K-562 leukemia; 101% with MALME-3M melanoma; 102% in the assay on MDA-MB-231 breast; 85.1% in the assay on RXF 393 renal; 93.6% in the assay with SF-268 CNS. In addition, the growth in the assay on SF-295 CNS is 100%; in the assay with SF-539 CNS, 100%; with UACC-257 melanoma it was 104%; in the assay on M14 melanoma it was 97.6%; with HCT-15 colon, 85.7%; in the assay with HT29 colon it was 91.4%. Besides, the growth in the assay with SNB-75 CNS was 91.8%; in the assay on SNB-19 CNS, 94.9%; with U251 CNS, 95.5%; with PC-3 prostate, 91.5%; in the assay with SK-MEL-5 melanoma it was 97.6%; with UACC-62 melanoma, 88%. Moreover, the growth was 99% with LOX IMVI melanoma and 107% in the assay with SK-MEL-28 melanoma.

In the case of `N=C(N)c1ccc(-c2ccc(-c3ccccc3)s2)cc1`, the growth in the assay on DU-145 prostate was 29.5%; in the assay with K-562 leukemia it was 1.35% (active); with MALME-3M melanoma, 97.2%; in the assay on MDA-MB-231 breast, 10.3%; in the assay on RXF 393 renal, 78.7%; in the assay on SF-268 CNS, 76.4%. For the same compound, the growth in the assay on SF-295 CNS was 40.6%; in the assay on SF-539 CNS, 78.5%; in the assay with UACC-257 melanoma, 103%; with M14 melanoma, 81.1%; in the assay with HCT-15 colon it was -28.3% (active); in the assay with HT29 colon it was -5% (active). Further, the growth in the assay with SNB-75 CNS is 108%; with SNB-19 CNS, 50.1%; in the assay with U251 CNS, 9.73% (active); with PC-3 prostate it was 51.3%; in the assay on SK-MEL-5 melanoma, 95.5%; in the assay with UACC-62 melanoma, 94.9%. Moreover, the results for the growth in the assay on LOX IMVI melanoma and with SK-MEL-28 melanoma were -70.2% (active) and 113%, respectively.

`COc1cccc(NCc2nnc(Nc3ccc(Cl)cc3)c3ccccc23)c1`: the growth in the assay on DU-145 prostate was 8.3% (active); in the assay on K-562 leukemia, 2.2% (active); in the assay with MALME-3M melanoma, -22% (active); in the assay on MDA-MB-231 breast, -27.1% (active); with RXF 393 renal, -11.6% (active); with SF-268 CNS it was 2.52% (active). Besides, the growth with SF-295 CNS is -22.6% (active); in the assay on SF-539 CNS it was -10.2% (active); in the assay on UACC-257 melanoma, -39.7% (active); in the assay with M14 melanoma, -15.7% (active); in the assay on HCT-15 colon, -18.1% (active); in the assay with HT29 colon it was -21% (active). Moreover, the growth with SNB-75 CNS was -6.06% (active); in the assay on SNB-19 CNS, 17.8%; in the assay with U251 CNS, -56.2% (active); in the assay with PC-3 prostate, -13.6% (active); in the assay on SK-MEL-5 melanoma it was -98.5% (active); in the assay with UACC-62 melanoma, -29.2% (active). For the same compound, the growth was -58.7% (active) in the assay on LOX IMVI melanoma and -16.1% (active) in the assay with SK-MEL-28 melanoma.
